# DT40 TDP1 no CPT: qHTS for Inhibitors of human tyrosyl-DNA phosphodiesterase 1 (TDP1): qHTS in cells in absence of CPT; DT40 Tdp1-/- hTDP1 cells, no CPT, ATP luminescence, 48 h; Potency, µM (series often up to 46.2 µM), for inactives: at the highest dose activity change, negative = growth inhibition, hits mostly inhibitors; 420,000 compounds, 15% hits; AID 686978, 2013; also: nearly all actives have a fitted effect of over 55% in size
#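 Luminescent ATP content (CellTiter-Glo) served as the growth readout. Knockout chicken DT40 cells expressing human TDP1 were exposed to compounds without camptothecin for a minimum 48 hr at 37 °C.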
# HT1080 IDH1KD tx: qHTS for induction of synthetic lethality in tumor cells producing 2HG: qHTS for the HT-1080-IDH1KD cell line. HT-1080 IDH1 knockdown viability, ATP luminescence, 48 h. 360,000 compounds, 2% hits. Potency, µM (series often up to 46.1 µM), for the others: top-dose activity, negative = toxicity, usual class: cytotoxic;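 also: 0% = DMSO wells and -100% = cell-free medium wells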
#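 % activity derives from luminescence (CellTiter-Glo), normalised to DMSO and no-cell wells. HT-1080-IDH1KD cells, 750/well, had 48 h compound exposure at 37 °C.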
# KB-V1 MDR tox: qHTS assay for MDR1-selective chemotherapeutics: Primary screen using the drug-selected MDR subline cells KB-V1 | Potency, µM (series often up to 46.1 µM), hits mostly cytotoxic | 400,000 compounds, 3.4% hits | KB-V1 MDR cells viability, CellTiter-Glo, 72 h; also: nearly all actives have a fitted effect of over 60% in size
#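 Drug-selected KB-V1 cells, grown in DMEM lacking phenol red with 10% FBS, receive compound titrations; after three days at 37 degrees C, surviving cell ATP is quantified by CellTiter-Glo luminescence and responses normalized and curve-fitted.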
# HT1080NT lethal: qHTS for induction of synthetic lethality in tumor cells producing 2HG: qHTS for the HT-1080-NT fibrosarcoma cell line; 360,000 compounds, 1.6% hits; Potency, µM (highest dose often 46.1 µM), for the others: at the highest dose activity, negative = less viability, most hits filed as cytotoxic; AID 686970, 2013; HT-1080-NT fibrosarcoma viability, CellTiter-Glo ATP luminescence, 48 h;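 also: NT is the 2HG producing partner of a matched IDH1 knockdown line; 0% = DMSO-treated cells and -100% = media-only wells without cells; nearly all actives have a fitted effect of over 55% in size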
#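 Compounds were tested in concentration-response format on HT-1080-NT cells for 48 hours at 37 degrees C. Cell viability came from CellTiter-Glo luminescence; curves were classified by r2, response magnitude and activity.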
# TDP1 cell CPT: qHTS for Inhibitors of human tyrosyl-DNA phosphodiesterase 1 (TDP1): qHTS in cells in presence of CPT | chicken DT40 Tdp1-/-;hTDP1 cells + 20 nM CPT, ATP luminescence, 48 h | Potency, µM (highest dose often 46.2 µM), for the others: at the top dose activity change, negative = growth inhibition, usual class: inhibitors | 420,000 compounds, 12% hits; also: nearly all actives have a fitted effect of over 55% in size
#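 Chicken DT40 Tdp1-/- cells complemented with human TDP1, 400 cells/well, exposed to compounds plus 20 nM camptothecin for at least 48 h at 37 C; viability read as ATP content by CellTiter-Glo luminescence.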
# KB-3-1 tox: qHTS assay for MDR1-selective chemotherapeutics: Primary screen using the parental adenocarcinoma cell KB-3-1; KB-3-1 viability, CellTiter-Glo ATP luminescence, 72 h; Potency, µM (titrated, usually from 46.1 µM), actives largely listed as cytotoxic; 400,000 compounds, 1.4% hits; AID 1347075, 2019; also: nearly all actives have a fitted effect of over 60% in size
#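 Viability of parental KB-3-1 cells, measured by CellTiter-Glo luminescence, followed a 72 h incubation at 37 °C with pinned compounds in phenol-red-free DMEM containing 10% FBS.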
# * hit, by the source's call; i = inactive; ? = inconclusive; . = not tested or not shown; [ ] = another dose, or the depositor's remark. In the library only some 19% were active in any assay of this set; here they are far more common. Calls follow the shape of the dose curve; as a rule, active = well fitted curve in the direction sought with a large enough effect; inconclusive = small, poorly fitted or top-dose-only effect, or another doubt; inactive = no such curve, though single readings can be large; an effect the other way counts as inactive or inconclusive. Unless noted, % is scaled to controls: 0 for no effect and ±100 for the full control effect; potency is read from the fitted curve at half-maximal effect.
SMILES,DT40 TDP1 no CPT,HT1080 IDH1KD tx,KB-V1 MDR tox,HT1080NT lethal,TDP1 cell CPT,KB-3-1 tox
COc1ccc(OC)c(NC(=O)CN2CCC(C(=O)c3ccc(C)cc3)CC2)c1,21µM*,?,8.2µM*,-11%,26µM*,?
CCN(c1ccc(OC)cc1)S(=O)(=O)c1nnc(NC(=O)CC(C)C)s1,2%,14%,i,10%,-20%,i
Brc1ccc(-c2csc(-c3c[nH]c4ccccc34)n2)cc1,?,?,i,?,?,i
COC(=O)[C@]12CCCCC=C1N(Cc1ccccc1)C(=O)[C@H](CC(=O)NCc1ccc(OC)c(OC)c1)C2,23µM*,-5%,?,13%,23µM*,i
CCc1nc2ccc(C(=O)N(C)Cc3ccccc3)cn2c1N(C)CCCc1ccccc1,13µM*,?,?,?,?,i
CCN1C(=S)N[C@@H](c2ccccc2)C(C(=O)OC)=C1C,-26%,8%,i,1%,?,i
CC(=O)c1ccc2ccccc2c1OC(=O)c1ccncc1,26µM*,-14%,i,-14%,?,i
O=C(NC(=S)Nc1ccc2oc(-c3cccnc3)nc2c1)c1cccc(Cl)c1,?,-1%,i,-5%,16µM*,i
N[C@@H](CO)c1nnc([C@H](CC(=O)O)NC(=O)C2CCNCC2)o1,4%,5%,i,4%,-6%,i
COc1cccc(/C=N/Nc2ncnc3c2ncn3Cc2ccccc2)c1O,4.6µM*,?,0.52µM*,-14%,3.7µM*,?
Cc1nn(C(=O)c2cccc(F)c2)c(C)c1S(=O)(=O)N1CCOCC1,-15%,.,i,.,-16%,i
COc1ccc(-c2c(C#Cc3ccsc3)c3cc(-c4ccc5cc[nH]c5c4)ccc3n2C)cc1,21µM*,-2%,?,1%,?,i
c1ccc(-c2cncn2-c2ccccc2)cc1,?,-7%,i,8%,-17%,i
O=c1[nH]c(=O)n(C2CCCO2)cc1Br (stereo not given),-4%,16%,i,17%,6%,i
COC(=O)Oc1ccccc1C(=O)O,2%,.,.,.,6%,.
CC(C)c1nc(=S)c2ccccc2[nH]1,18µM*,-13%,i,-6%,?,i
CC(C)CC(=O)Nc1ccc(-c2cn3cccnc3n2)cc1,-18%,-7%,i,-5%,-27%,i
O=[N+]([O-])c1ccc(/C=C/c2ccnc3ccccc23)cc1,16µM*,.,i,.,11µM*,?
CC[C@H](C)[C@H](NC(=O)OCc1ccccc1)C(=O)OCC(=O)N1CCN(c2ccc(F)cc2)CC1,?,-7%,i,-15%,?,i
Cc1ccc(NC(=O)CCC(=O)N2CCSc3ccccc32)cc1,?,.,.,.,16µM*,.
COc1ccc(NC(=O)Nc2ccccc2SC)cc1,-26%,-18%,i,-21%,?,i
CN(C)CCN1C(=O)c2cccc3cc([N+](=O)[O-])cc(c23)C1=O,0.26µM*,13µM*,2.6µM*,10µM*,0.21µM*,8.2µM*
CCCCCCC[n+]1ccc(/C=C/c2c[nH]c3ccccc23)c2ccccc21,1.1µM*,.,?,.,1µM*,7.3µM*
Cc1cccc(OCCSc2nc3c([nH]2)c(=N)ncn3Cc2ccccc2)c1,16µM*,?,i,?,21µM*,i
O=C1c2ccccc2C(Nc2cccnc2)N1Cc1ccccc1Cl (stereo not given),21µM*,2%,i,5%,?,i
SMILES,DT40 TDP1 no CPT,HT1080 IDH1KD tx,KB-V1 MDR tox,HT1080NT lethal,TDP1 cell CPT,KB-3-1 tox
O=c1cc(N2CCCC2)c(-c2ccccc2)n[nH]1,-10%,4%,i,13%,-9%,i
Cc1ccc(NC(=O)CCCc2nc3ccccc3s2)c(O)c1,-16%,-19%,i,-1%,-22%,i
Cc1sc2ncnc(N3CCN(Cc4ccccc4)CC3)c2c1-c1ccc(F)cc1,?,5%,15µM*,4%,?,?
COc1cc(C(F)(F)F)nc(-c2ccccn2)n1,-22%,7%,i,18%,18%,i
CCCn1c(SCC(=O)NC(=O)NC(C)(C)C)n[nH]c1=O,-11%,3%,i,11%,-17%,i
COc1ccc(S(=O)(=O)N2CCC3(CC2)OCCN3S(=O)(=O)c2cccs2)cc1,?,5%,8.2µM*,-2%,-15%,i
Cc1cccc(OCCCCCNCCO)c1,-7%,6%[9.24 µM],i,-15%,-4%,i
Nc1ccc(C(=O)N/N=C/c2cn(Cc3ccccc3)c3ccccc23)cc1,-19%,?,29µM*,-17%,-10%,?
CCOc1cccc(C(=O)Nc2ccc(S(=O)(=O)N(Cc3ccccc3)c3ccccc3)cc2)c1,2.3µM*,.,?,.,?,i
CCCN1C(=O)c2[nH]nc(-c3ccccc3)c2C1c1cccc(O)c1 (stereo not given),23µM*,.,.,.,18µM*,.
COc1ccccc1C1CC(c2ccccc2)=NN1C(=S)Nc1ccccc1 (stereo not given),?,-13%,i,2%,?,i
COc1ccc(NS(=O)(=O)c2cccc(NC(=O)c3ccccn3)c2)cc1,?,-29%,10µM*,-28%,21µM*,?
COc1ccccc1C(=O)N1CCN(CCNC(=O)C(=O)Nc2ccc(Br)c(C)c2)CC1,10µM*,-9%,i,-10%,?,i
